In PubChem BioAssay AID1476 (National Center for Advancing Translational Sciences (NCATS), 2009) one finds max response, negative = inhibition and Potency data, which are given here for 85 compounds.

In all, about 200,000 compounds went through this assay and about 4,500 (2.2%) were called active. Inconclusive results (about 12%) are left out. For the sample, actives were picked, then their nearest neighbours and some compounds at random. Unmarked numbers belong to inactive results. Calls come from the whole dose curve; as a rule, active = well fitted inhibition curve with a large enough effect; inconclusive = small, poorly fitted or top-dose-only effect, or effect the other way; inactive = flat fitted curve, though single readings scatter.
Potency is the fitted concentration of half-maximal effect.

This experiment deals with Cruzipain (Trypanosoma cruzi) (UniProt P25779). Description: qHTS Assay for Promiscuous and Specific Inhibitors of Cruzain (without detergent).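 For max response, negative = inhibition: plate controls were enzyme without inhibitor for no effect and buffer without enzyme for full effect.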 Note: nearly all actives have a fitted effect of over 40% in size. The conditions noted are these: purified cruzain, Z-FR-AMC fluorescence, no detergent. A digest of the protocol: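 Detergent-free condition (0.00005% Triton X-100) in acetate buffer pH 5.5 with DTT. 1.5 nM enzyme and compound were pre-mixed 15 min, then 2 uM Z-FR-AMC substrate added; reaction progress from fluorescence change between first and third reads (60 s).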
Sequence of Cruzipain (Trypanosoma cruzi) (P25779 123-467 limits assumed): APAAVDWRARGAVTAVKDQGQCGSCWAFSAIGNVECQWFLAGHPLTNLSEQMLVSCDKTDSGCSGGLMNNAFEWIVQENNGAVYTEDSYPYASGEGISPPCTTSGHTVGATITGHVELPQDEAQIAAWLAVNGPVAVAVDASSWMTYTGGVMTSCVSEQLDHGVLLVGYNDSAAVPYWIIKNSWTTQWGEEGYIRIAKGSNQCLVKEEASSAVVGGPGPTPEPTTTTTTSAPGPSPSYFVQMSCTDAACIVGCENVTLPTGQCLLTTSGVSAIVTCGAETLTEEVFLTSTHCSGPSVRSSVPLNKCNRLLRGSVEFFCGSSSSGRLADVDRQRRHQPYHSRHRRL
For `CCOC(=O)C1=C(C)NC(C)=C(C(=O)OCC)C1c1ccccn1`, the max response, negative = inhibition is 6.72%.

As for `CC(=O)Nc1cccc(NC(=O)c2c(-c3ccccc3)noc2C)c1`, the max response, negative = inhibition was 2.43%.

As to `Cc1cccc(-n2ncc(C(=O)N3CCN(c4ccc(Cl)cc4)CC3)c2C2CCN(C(=O)OC(C)(C)C)CC2)c1`, the max response, negative = inhibition was -21.4%.

`Cc1ccc(CNC(=O)CSc2c(C)cnc3c2c(=O)n(C)c(=O)n3C)cc1`: the max response, negative = inhibition is -5.95%.

With `CCCC1=Nc2cc(C(=O)NCc3ccco3)ccc2Sc2ccccc21`, the max response, negative = inhibition was -12.6%.

Turning to `C=CCN1C(=O)C(O)(CC(=O)c2ccc(Cl)cc2)c2ccccc21` (stereo not given), the Potency was 12.6 µM (active).

On to `CSc1ccc(C2C(C(=O)Nc3ccccc3)=C(C)Nc3nc4ccccc4n32)cc1` (stereo not given), for which the max response, negative = inhibition is -7.45%.

Regarding `Cc1ccc(N2CC(C(=O)Nc3ccc(N(C)C)cc3)CC2=O)cc1Cl` (stereo not given), the max response, negative = inhibition is -3.38%.

Take `O=S(=O)(Nc1ccc2nc(-c3cccc(Cl)c3)oc2c1)c1ccccc1`: the max response, negative = inhibition is 5.84%.

Take `O=C(NCCOc1ccccc1)c1ccccc1`: the max response, negative = inhibition was -3.94%.

Regarding `Fc1ccc2nc(Nc3nc4c(s3)CCCC4)sc2c1`, the Potency was 31.6 µM (active).

As for `Cc1ccc(NC(=O)C2CCCN2S(=O)(=O)c2cccc3cccnc23)c(C)c1` (stereo not given), the max response, negative = inhibition is -5.43%.

As for `Cc1ccc(-n2c(SCC(=O)c3ccccc3)nc3c([nH]c4ccccc43)c2=O)cc1`, the max response, negative = inhibition is -13.1%.

With `c1ccc2c(c1)-c1ccccc1C2N1CC2CCC(CC2)C1`, the max response, negative = inhibition was 1.3%.

As for `N#CCSc1nc2ccccc2c(=O)n1-c1ccccc1`, the max response, negative = inhibition is 3.22%.

For `Cc1csc(NC(=O)c2ccc(-c3ccc(Cl)cc3Cl)o2)n1`, the Potency was 10 µM (active).

Consider `Cc1ccc(-c2c3c(=O)n(C)c(=O)n(C)c3cn2-n2cnnc2)cc1`, for which the Potency is 12.6 µM (active).

Regarding `COc1cccc(-c2cc(C(=O)N/N=C/c3ccc(OC)c(COC(C)=O)c3)c3ccccc3n2)c1`, the max response, negative = inhibition is -16%.

With `O=C(COC(=O)/C=C/c1cn(-c2ccccc2)nc1-c1cccnc1)Nc1ccc(Cl)cc1Cl`, the Potency was 10 µM (active).

Regarding `CC(C)(C)C(=O)c1cnc(Nc2ccccc2)s1`, the max response, negative = inhibition was -10.8%.

As to `CCOc1ccc(C(=O)c2cn(Cc3ccc(F)cc3)c3ccc(F)cc3c2=O)cc1`, the max response, negative = inhibition is 3.78%.

For `Cc1ccc(NC(=S)NC2CCCC2)cc1`, the max response, negative = inhibition is -5.53%.

With `Cc1cc2c(c(=O)n1Cc1ccco1)C(c1ccccc1)C(C#N)=C(N)O2` (stereo not given), the max response, negative = inhibition was -4.14%.

Turning to `COc1ccccc1CC(=O)Nc1ccc([N+](=O)[O-])cc1OC`, the max response, negative = inhibition was -6.07%.

Turning to `O=C(CSc1nc2ccccc2[nH]1)c1cccs1`, the max response, negative = inhibition was -7.22%.

Consider `O=C(NCC1CCCO1)/C(=C\c1ccco1)NC(=O)c1ccccc1` (stereo not given), for which the max response, negative = inhibition was -0.97%.

On to `COc1ccccc1N1CCN(C(=O)c2cc(-c3ccc(Br)cc3)on2)CC1`, for which the max response, negative = inhibition was 16.1%.

As for `Cc1ccc(-c2ccc(CCC(=O)O)n2-c2ccc(C(N)=O)cc2)cc1`, the max response, negative = inhibition is -3.67%.

In the case of `COCCCNC(=S)NC(=O)c1ccc([N+](=O)[O-])cc1`, the max response, negative = inhibition was -9.94%.

On to `CCOc1ccc(C(=O)N2CCN(CCc3ccccn3)CC2)cc1`, for which the max response, negative = inhibition was -2.86%.

As for `O=C(O)c1ccc(Nc2nc(-c3ccccc3)c3cc(Br)ccc3n2)cc1`, the max response, negative = inhibition was 27.1%.

As to `Cc1ccc(N2C(=O)C3C(c4ccccc4)(C2=O)C3(c2ccccc2)c2ccccc2)cc1` (stereo not given), the Potency is 25.1 µM (active).

Take `Cc1ccc(N=C2NC(=O)/C(=C/C=C/c3ccco3)S2)cc1C`: the max response, negative = inhibition was -3.89%.

As for `CC(C)CC(NS(=O)(=O)c1ccc2c(c1)oc(=O)n2C)C(=O)NCc1ccccc1Cl` (stereo not given), the max response, negative = inhibition was -14%.

For the compound `O=C1OCCN1C(=O)[C@H]1[C@H](c2ccc(F)cc2)C(c2ccccc2)=NN1c1ccc(Br)cc1`, the Potency was 22.4 µM (active).

For the compound `COc1ccc(CCNc2nc(-c3ccc(Cl)cc3)cc(C(F)(F)F)n2)cc1OC`, the max response, negative = inhibition was -3.01%.

Take `COc1cccc(N2CC(NC(=O)/C=C\c3ccccc3)CC2=O)c1` (stereo not given): the max response, negative = inhibition is -5.97%.

With `COc1ccc(Cc2nnc(NC(=O)Cc3cccs3)s2)cc1`, the Potency was 20 µM (active).

Consider `CCc1ccccc1OCCSc1nc(-c2cccs2)nc2cc(=O)[nH]n12`, for which the Potency was 3.16 µM (active).

As for `CSc1nc(-c2ccccc2Cl)nc2c1Cc1c(CO)cnc(C)c1O2`, the max response, negative = inhibition was -8.02%.

Turning to `O=C1/C(=C/c2ccc3c(c2)OCO3)CCC/C1=C\c1ccc2c(c1)OCO2`, the max response, negative = inhibition is -11.7%.

In the case of `COC(=O)c1cc(NC(=O)c2sc3ccccc3c2Cl)cc(C(=O)OC)c1`, the max response, negative = inhibition was -7.2%.

As for `Cc1c(C2=CCN(S(=O)(=O)c3ccc(Cl)cc3)CC2)c2ccccc2n1C`, the Potency is 31.6 µM (active).

In the case of `CC1CCN(c2nc3ccc(C(=O)N4CCN(c5ccccc5)CC4)cc3s2)CC1`, the max response, negative = inhibition is -2.72%.

Consider `COc1ccccc1OCCCn1c(-c2ccc(Cl)cc2)nc2ccccc2c1=O`, for which the max response, negative = inhibition was 3.21%.

For `Brc1ccc(-c2csc(N/N=C/c3ccc4c(c3)OCO4)n2)cc1`, the Potency was 10 µM (active).

With `COc1ccc(CNC(=O)c2ccc3c(c2)nc2n3CCOC2)c(OC)c1`, the max response, negative = inhibition is -7.25%.

With `Fc1cccc(-n2ncc3c2ncn2nc(-c4ccccc4Cl)nc32)c1`, the max response, negative = inhibition is -11.9%.

As for `Cc1nc(-c2ccccc2)sc1C(=O)/C=C/c1ccccc1`, the max response, negative = inhibition is 3.75%.

Take `Oc1c(C(c2ccc(F)cc2)N2CCN(Cc3ccccc3)CC2)sc2nc(-c3ccco3)nn12` (stereo not given): the max response, negative = inhibition was 1.08%.

`Cc1ccc(C(=O)N2c3ncnn3C3(CCCCC3)[C@@H]3CCCC[C@@H]32)cc1`: the max response, negative = inhibition was 9.53%.

For `Cc1nc(Nc2ccc3c(c2)OCCO3)c2nnn(Cc3ccccc3Cl)c2n1`, the max response, negative = inhibition is -5.56%.

For `Cc1ccc(C(=O)Nc2cc3c(cc2N2CCCC2)n(C)c(=O)c(=O)n3C)cc1`, the max response, negative = inhibition was -9.28%.

As for `c1ccc(CSc2nnc(-c3ccco3)n2Cc2ccccc2)cc1`, the max response, negative = inhibition is -8.71%.

For the compound `Cc1ccc2oc(=O)c3cnn(CC(=O)N4CCN(c5cccc(Cl)c5)CC4)c3c2c1`, the max response, negative = inhibition was -11.7%.

For the compound `CSc1ccc(CCNC(=O)C2CCN(c3nnc(-n4cccc4)s3)CC2)cc1`, the Potency was 31.6 µM (active).

In the case of `CN1C(=O)c2ccccc2Sc2ccc(NC(=O)Cc3ccc(Cl)cc3)cc21`, the max response, negative = inhibition was 14.1%.

With `CC(C)(C)c1ccc(C(=O)NCC(=O)OCN2C(=O)c3ccccc3C2=O)cc1`, the max response, negative = inhibition is 8.73%.

For the compound `COC(=O)C(NC(=O)c1ccc(OC)cc1)(Nc1ncc(S(=O)(=O)c2ccc([N+](=O)[O-])cc2)s1)C(F)(F)F` (stereo not given), the max response, negative = inhibition was -9.17%.

On to `CCC(CC)c1nn2cc(-c3ccccc3)nc2s1`, for which the max response, negative = inhibition was -2.39%.

As for `COc1ccc(C(=O)NNC(=S)NC(=O)c2ccccc2[N+](=O)[O-])cc1`, the max response, negative = inhibition is -1.55%.

In the case of `Cc1ccc2nc(/C(C#N)=C/c3ccccc3F)[nH]c2c1`, the max response, negative = inhibition is -17.7%.

For the compound `Cc1ccccc1OCC(=O)NCC(=O)OCC(=O)c1ccc2ccccc2c1`, the Potency is 10 µM (active).

As to `COC(=O)c1ccc(CSc2nc3ccccc3c(=O)n2-c2cccc(OC)c2)o1`, the Potency was 25.1 µM (active).

For the compound `COc1ccc(-n2c(=O)c3ccccc3n(Cc3ccccc3Cl)c2=O)cc1`, the max response, negative = inhibition is 6.51%.

As to `COc1ccccc1-c1cc(C(F)(F)F)nc(S(=O)(=O)CCCC(=O)Nc2cc(C)ccc2O)n1`, the max response, negative = inhibition was -0.825%.

With `C=CCNc1nnc(SCC(=O)N2CCCCC2)c2ccccc12`, the Potency is 20 µM (active).

As for `O=C(Cc1ccc(Cl)cc1)NCC(c1cccs1)S(=O)(=O)c1ccc(Cl)cc1` (stereo not given), the max response, negative = inhibition was 1.56%.

In the case of `c1ccc(COc2nsnc2N2CCOCC2)cc1`, the max response, negative = inhibition was -3.44%.

Take `CC(=O)c1ccc(NC(=O)CSc2nnc(NC(=O)Nc3ccccc3)s2)cc1`: the max response, negative = inhibition was 10.4%.

With `COc1cccc(NC(=O)c2ccc(Cn3cc([N+](=O)[O-])cn3)o2)c1`, the max response, negative = inhibition was 3.2%.

As to `CCc1nn(CC(=O)N2CCN(c3cc(C)ccc3C)CC2)c(=O)c2cc3occc3n12`, the max response, negative = inhibition is 6.7%.

On to `CCc1ccc(NC(=O)CCCc2nnc3n(CCCOC)c(=O)c4sccc4n23)cc1`, for which the max response, negative = inhibition is 1.39%.

Turning to `Fc1ccc(CN2CCc3nc(Nc4ccccc4)ncc3C2)cc1F`, the max response, negative = inhibition is -18.7%.

As to `NC(=O)N1CCCC1C(=O)Nc1ccc(Cl)c(Cl)c1` (stereo not given), the max response, negative = inhibition was -7.92%.

For `CC(NC(=S)Nc1ccc(S(N)(=O)=O)cc1)c1ccc2c(c1)OCO2` (stereo not given), the max response, negative = inhibition was -22.3%.

With `O=C(Nc1ccc2c(c1)OCO2)c1cc(-c2cccc(Cl)c2)on1`, the max response, negative = inhibition was -7.12%.

Regarding `Cc1cccc(Cn2c(=O)n(CCC(=O)NCCc3ccc(Cl)cc3)c(=O)c3sccc32)c1`, the max response, negative = inhibition is 0.837%.

As for `CCCc1cc(=O)n2[nH]c(NCc3ccc(CC)cc3)nc2n1`, the max response, negative = inhibition was -8.1%.

`O=C(Nc1nncs1)c1cccc(S(=O)(=O)N2CCCCC2)c1`: the max response, negative = inhibition is 0.0572%.

For `CCOc1ccc(/C=N/NC(N)=S)cc1`, the max response, negative = inhibition was -8.04%.

On to `COc1ccc(OC)c(NC(=O)Cn2c(=O)n(Cc3ccccc3)c(=O)c3ccccc32)c1`, for which the max response, negative = inhibition was -9.43%.

As to `Cc1ccc2nc(NC(=O)c3nc(SCc4ccccc4F)ncc3Cl)sc2c1`, the max response, negative = inhibition is 16.1%.

`O=C(CSc1ncc(-c2ccccc2)[nH]1)Nc1ccc(F)cc1F`: the max response, negative = inhibition was 8.99%.

As to `CS(=O)(=O)c1ccc(-c2nnc(NC(=O)c3ccc4c(c3)OCCO4)o2)cc1`, the max response, negative = inhibition was 0.217%.
